# Reference: PubChem BioAssay (Tox21)
# “And” between values parts separate entries of the source, which are not always exact repeats. Equal values may be shown once. Unmarked numbers belong to inactive results. Results filed as inconclusive are left out. Where a call stands in place of a potency, no number is given. The source made the active and inactive calls. Calls come from the whole dose curve; as a rule, active = well fitted curve in the direction sought with a large enough effect in the repeat runs; inconclusive = weak or mixed curves; inactive = no such curve, though single readings can be large; an effect the other way counts as inactive or inconclusive.
# Assays:
# [1] = qHTS RealTime-Glo MT Cell Viability Assay in HEK293 cells - 16 hour (AID 1224872); note: nearly all actives have a fitted effect of over 50% in size; note: potency is the fitted concentration of half-maximal effect
# Outline: (§1)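 Reads taken at 0, 8, 16, 24, 32 and 40 h from the same wells. HEK293 cells (600/well) carried RealTime-Glo reagents from seeding, with compound added after a 5 h settle at 37 C.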
# [2] = qHTS RealTime-Glo MT Cell Viability Assay in HEK293 cells - 40 hour (AID 1224874); conditions: RealTime-Glo luminescence; max response: stronger effect = lower value; note: nearly all actives have a fitted effect of over 50% in size; note: potency is the fitted concentration of half-maximal effect
# Outline: (§2)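 HEK293 cells mixed with RealTime-Glo reagents (NanoLuc plus cell-permeant prosubstrate) at 600 cells/well, preincubated 5 h at 37 C/5% CO2, then given 23 nL compound in DMSO. Nonlytic luminescence from viable cells was read at 0, 8, 16, 24, 32 and 40 h.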
# [3] = A CellTox Green Cytotoxicity Assay to monitor cytotoxicity in HEK293 cells - 24 hour (AID 1224875); note: nearly all actives have a fitted effect of over 45% in size; note: potency is the fitted concentration of half-maximal effect
# Outline: (§3)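 HEK293 cells premixed with CellTox Green dye were seeded at 600 cells/well and left 5 h at 37 C/5% CO2 before pin transfer of 23 nL compound in DMSO. Fluorescence from dye bound to dead-cell DNA was read during 40 h treatment.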
# [4] = A CellTox Green Cytotoxicity Assay to monitor cytotoxicity in HepG2 cells - 16 hour (AID 1224876); note: nearly all actives have a fitted effect of over 45% in size; note: potency is the fitted concentration of half-maximal effect
# Outline: (§4)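 HepG2 cells were seeded together with the CellTox Green dye at 600 cells/well, left 5 h at 37 C/5% CO2, then given compounds in DMSO. Fluorescence from dye bound to dead-cell DNA was read repeatedly over 40 h of treatment at 37 C.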
# [5] = A CellTox Green Cytotoxicity Assay to monitor cytotoxicity in HepG2 cells - 24 hour (AID 1224878); note: nearly all actives have a fitted effect of over 45% in size; note: potency is the fitted concentration of half-maximal effect
# Outline: as §4
# [6] = qHTS RealTime-Glo MT Cell Viability Assay in HEK293 cells - 0 hour (AID 1224880); note: top concentration of the series differs between compounds; nearly all actives have a fitted effect of over 45% in size
# Outline: as §2
# [7] = A CellTox Green Cytotoxicity Assay to monitor cytotoxicity in HepG2 cells - 0 hour (AID 1224882); note: nearly all actives have a fitted effect of over 35% in size
# Outline: as §4
# [8] = A CellTox Green Cytotoxicity Assay to monitor cytotoxicity in HepG2 cells - 32 hour (AID 1224883); note: nearly all actives have a fitted effect of over 50% in size; note: potency is the fitted concentration of half-maximal effect
# Outline: as §4
# [9] = A CellTox Green Cytotoxicity Assay to monitor cytotoxicity in HEK293 cells - 8 hour (AID 1224884); note: nearly all actives have a fitted effect of over 35% in size; note: potency is the fitted concentration of half-maximal effect
# Outline: as §3
# [10] = qHTS RealTime-Glo MT Cell Viability Assay in HEK293 cells - 24 hour (AID 1224886); note: nearly all actives have a fitted effect of over 50% in size; note: potency is the fitted concentration of half-maximal effect
# Outline: as §1
# [11] = qHTS RealTime-Glo MT Cell Viability Assay in HEK293 cells - 8 hour (AID 1224887); note: nearly all actives have a fitted effect of over 50% in size; note: potency is the fitted concentration of half-maximal effect
# Outline: as §2
# [12] = A CellTox Green Cytotoxicity Assay to monitor cytotoxicity in HEK293 cells - 16 hour (AID 1224888); note: nearly all actives have a fitted effect of over 35% in size; note: potency is the fitted concentration of half-maximal effect
# Outline: as §3
# [13] = qHTS RealTime-Glo MT Cell Viability Assay in HepG2 cells - 0 hour (AID 1224889); note: nearly all actives have a fitted effect of over 50% in size
# Outline: (§5)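 HepG2 suspension premixed with RealTime-Glo reagents is plated at 600 cells per well and left 5 h at 37 C/5% CO2. Compounds in DMSO then go in, and bioluminescence reflecting viable cell number is recorded over 40 h.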
# [14] = A CellTox Green Cytotoxicity Assay to monitor cytotoxicity in HepG2 cells - 8 hour (AID 1224890); note: nearly all actives have a fitted effect of over 45% in size; note: potency is the fitted concentration of half-maximal effect
# Outline: as §4
# [15] = A CellTox Green Cytotoxicity Assay to monitor cytotoxicity in HepG2 cells - 40 hour (AID 1224879); note: nearly all actives have a fitted effect of over 40% in size; note: potency is the fitted concentration of half-maximal effect
# Outline: as §4
# [16] = A CellTox Green Cytotoxicity Assay to monitor cytotoxicity in HEK293 cells - 32 hour (AID 1224881); note: nearly all actives have a fitted effect of over 40% in size; note: potency is the fitted concentration of half-maximal effect
# Outline: as §3
# [17] = qHTS assay to identify small molecule antagonists of the estrogen receptor alpha (ER-alpha) signaling pathway using the BG1 cell line in the presence of 0.1 nM 17-beta-estradiol - cell viability counter screen (AID 1259241); note: nearly all actives have a fitted effect of over 40% in size; note: potency is the fitted concentration of half-maximal effect
# Outline: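 Live-cell protease activity (CellTiter-Fluor fluorescence, 30 min) was read in the same wells after VM7Luc4E2 cells had been exposed to compounds with 0.1 nM 17beta-estradiol for 22 hr at 37C.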
# [18] = qHTS RealTime-Glo MT Cell Viability Assay in HepG2 cells - 8 hour (AID 1224873); note: nearly all actives have a fitted effect of over 55% in size; note: potency is the fitted concentration of half-maximal effect
# Outline: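 HepG2 cells (600/well) mixed with RealTime-Glo MT reagent, settled 5 h at 37 C/5% CO2 before compound addition. Nonlytic NanoLuc luminescence from viable-cell prosubstrate reduction read repeatedly during 40 h treatment at 37 C.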
# [19] = qHTS RealTime-Glo MT Cell Viability Assay in HepG2 cells - 32 hour (AID 1224877); note: nearly all actives have a fitted effect of over 55% in size
# Outline: as §5
# [20] = qHTS RealTime-Glo MT Cell Viability Assay in HepG2 cells - 16 hour (AID 1224885); note: nearly all actives have a fitted effect of over 50% in size
# Outline: as §5
smiles,measurement,setting,value
CCOCn1c(-c2ccc(Cl)cc2)c(C#N)c(Br)c1C(F)(F)F,Potency,[1],6.16 µM (active)
same,Potency,[2],4.36 µM (active)
same,Potency,[3],inactive
same,Potency,[4],inactive
same,Potency,[5],17.4 µM (active)
same,Potency,[6],inactive
same,Potency,[7],inactive
same,Potency,[8],12.3 µM (active)
same,Potency,[9],inactive
same,Potency,[10],4.9 µM (active)
same,Potency,[11],19.5 µM (active)
same,Potency,[12],inactive
same,Potency,[13],inactive
same,Potency,[14],inactive
CCCCCCCCc1ccc(O)cc1,Potency,[1],4.39 µM (active)
same,Potency,[2],17 µM (active)
same,Potency,[3],17.5 µM (active)
same,Potency,[4],38 µM (active)
same,Potency,[5],19.6 µM (active)
same,Potency,[15],19.6 µM (active)
same,Potency,[16],17.5 µM (active)
same,Potency,[7],inactive
same,Potency,[8],42.7 µM (active)
same,Potency,[9],43.9 µM (active)
same,Potency,[10],4.93 µM (active)
same,Potency,[11],6.76 µM (active)
same,Potency,[13],inactive
same,Potency,[14],17.5 µM (active)
O=c1c(C2CC(c3ccc(-c4ccc(Br)cc4)cc3)Cc3ccccc32)c(O)sc2ccccc12 (stereo not drawn),Potency,[1],inactive
same,max response,[2],-20.8%
same,Potency,[3],inactive
same,Potency,[4],inactive
same,Potency,[15],inactive
same,Potency,[16],inactive
same,Potency,[7],inactive
same,Potency,[8],inactive
same,Potency,[9],inactive
same,Potency,[10],inactive
same,Potency,[11],inactive
same,Potency,[12],inactive
same,Potency,[14],inactive
same,Potency,[17],inactive
[Cl][Sb]([Cl])[Cl],Potency,[1],inactive
same,Potency,[18],inactive
same,Potency,[3],inactive
same,Potency,[4],inactive
same,Potency,[19],inactive
same,Potency,[5],inactive
same,Potency,[16],inactive
same,Potency,[7],inactive
same,Potency,[9],inactive
same,Potency,[20],inactive
same,Potency,[11],inactive
same,Potency,[12],inactive
same,Potency,[13],inactive
same,Potency,[14],inactive
same,Potency,[17],27.3 µM (active)
O=C(O)COc1nc(Cl)c(Cl)cc1Cl,Potency,[1],inactive
same,Potency,[18],inactive
same,Potency,[4],12.6 µM (active)
same,Potency,[19],inactive
same,Potency,[20],inactive
same,Potency,[10],inactive
same,Potency,[11],inactive
same,Potency,[13],inactive
same,Potency,[17],inactive
CCCCCCCCCCCCCCCC[n+]1ccccc1,Potency,[1],21.6 µM (active) [middle of 4 runs]
same,Potency,[18],57.5 µM (active) and 49 µM (active) and 48.3 µM (active)
same,Potency,[6],inactive
same,Potency,[16],34.2 µM (active) [middle of 4 runs]
same,Potency,[8],15.5 µM (active) [middle of 4 runs]
same,Potency,[9],49 µM (active) [middle of 4 runs]
same,Potency,[10],9.52 µM (active) [middle of 4 runs]
same,Potency,[11],45.7 µM (active) and 54.9 µM (active) and 54.2 µM (active)
same,Potency,[12],49 µM (active) [middle of 4 runs]
same,Potency,[13],inactive
same,Potency,[14],49 µM (active) and 48.3 µM (active) and 16.9 µM (active)
C=CCC1=C(C)C(OC(=O)C2C(C=C(C)C)C2(C)C)CC1=O (stereo not drawn),Potency,[1],20.7 µM (active)
same,Potency,[2],41.2 µM (active)
same,Potency,[3],51.9 µM (active)
same,Potency,[19],inactive
same,Potency,[6],inactive
same,Potency,[16],51.9 µM (active)
same,Potency,[9],51.9 µM (active)
same,Potency,[10],23.2 µM (active)
same,Potency,[11],23.2 µM (active)
NC(=O)c1ccc(N)nc1,Potency,[1],inactive
same,Potency,[18],inactive
same,Potency,[3],inactive
same,Potency,[4],inactive
same,Potency,[19],inactive
same,Potency,[5],inactive
same,Potency,[15],inactive
same,Potency,[6],inactive
same,Potency,[16],inactive
same,Potency,[7],inactive
same,Potency,[8],inactive
same,Potency,[9],inactive
same,Potency,[20],inactive
same,Potency,[11],inactive
same,Potency,[13],inactive
same,Potency,[14],inactive
same,Potency,[17],inactive
ClC1=C(Cl)C2(Cl)C3C(Cl)C(Cl)CC3C1(Cl)C2(Cl)Cl (stereo not drawn),Potency,[1],48.8 µM (active) and 49 µM (active)
same,Potency,[2],48.8 µM (active)
same,Potency,[3],48.8 µM (active) and 49 µM (active)
same,Potency,[6],inactive
same,Potency,[16],48.8 µM (active) and 49 µM (active)
same,Potency,[7],inactive
same,Potency,[9],54.8 µM (active)
same,Potency,[10],48.8 µM (active)
same,Potency,[11],48.8 µM (active) and 49 µM (active)
same,Potency,[12],54.8 µM (active)
same,Potency,[13],inactive
same,Potency,[17],inactive
O=C(O)C1C2CCC(O2)C1C(=O)O (stereo not drawn),Potency,[1],inactive
same,Potency,[18],inactive
same,Potency,[3],inactive
same,Potency,[4],inactive
same,Potency,[19],inactive
same,Potency,[5],inactive
same,Potency,[6],inactive
same,Potency,[16],inactive
same,Potency,[7],inactive
same,Potency,[8],inactive
same,Potency,[9],inactive
same,Potency,[20],inactive
same,Potency,[10],inactive
same,Potency,[11],inactive
same,Potency,[12],inactive
same,Potency,[13],inactive
same,Potency,[14],inactive
same,Potency,[17],inactive
C[C@]12CC[C@H](O)C[C@H]1CC[C@@H]1[C@@H]2C[C@@H](O)[C@]2(C)[C@@H](C3=CC(=O)OC3)CC[C@]12O,Potency,[18],inactive
same,Potency,[2],0.776 µM (active)
same,Potency,[3],inactive
same,Potency,[4],inactive
same,Potency,[5],inactive
same,Potency,[15],inactive
same,Potency,[6],inactive
same,Potency,[16],inactive
same,Potency,[8],inactive
same,Potency,[9],inactive
same,Potency,[20],inactive
same,Potency,[10],0.616 µM (active)
same,Potency,[11],inactive
same,Potency,[12],inactive
same,Potency,[13],inactive
same,Potency,[14],inactive
same,Potency,[17],inactive
ClC1=C(Cl)C2(Cl)C3C(Cl)C=CC3C1(Cl)C2(Cl)Cl (stereo not drawn),Potency,[1],43.8 µM (active) and 43.6 µM (active)
same,Potency,[2],49.2 µM (active) and 49 µM (active)
same,Potency,[3],49.2 µM (active) and 49 µM (active)
same,Potency,[6],inactive
same,Potency,[16],55.2 µM (active) and 49 µM (active)
same,Potency,[8],54.9 µM (active)
same,Potency,[9],55.2 µM (active) and 49 µM (active)
same,Potency,[10],43.8 µM (active) and 49 µM (active)
same,Potency,[11],43.8 µM (active) and 43.6 µM (active)
same,Potency,[13],inactive
same,Potency,[17],inactive
Oc1cccc(-c2ccccc2)c1,Potency,[18],inactive
same,Potency,[3],inactive
same,Potency,[4],inactive
same,Potency,[19],inactive
same,Potency,[5],inactive
same,Potency,[15],inactive
same,Potency,[6],inactive
same,Potency,[16],inactive
same,Potency,[7],inactive
same,Potency,[8],inactive
same,Potency,[9],inactive
same,Potency,[20],inactive
same,Potency,[12],inactive
same,Potency,[13],inactive
same,Potency,[14],inactive
same,Potency,[17],inactive
CN(C)C1CSSSC1,Potency,[18],inactive
same,max response,[2],3.22%
same,Potency,[3],inactive
same,Potency,[4],inactive
same,Potency,[19],inactive
same,Potency,[5],inactive
same,Potency,[15],inactive
same,Potency,[6],inactive
same,Potency,[16],inactive
same,Potency,[7],inactive
same,Potency,[8],inactive
same,Potency,[20],inactive
same,Potency,[10],inactive
same,Potency,[12],inactive
same,Potency,[13],inactive
same,Potency,[14],inactive
same,Potency,[17],inactive
CC1(C)C(/C=C(\Cl)C(F)(F)F)C1C(=O)OC(C#N)c1cccc(Oc2ccccc2)c1 (stereo not drawn),Potency,[18],inactive
same,Potency,[3],inactive
same,Potency,[4],inactive
same,Potency,[19],inactive
same,Potency,[5],inactive
same,Potency,[15],inactive
same,Potency,[6],inactive
same,Potency,[16],inactive
same,Potency,[7],inactive
same,Potency,[8],inactive
same,Potency,[9],inactive
same,Potency,[20],inactive
same,Potency,[13],inactive
same,Potency,[17],inactive
